Assay [1] is described as follows: NCI Yeast Anticancer Drug Screen. Data for the rad50 strain (AID 155).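 Note: 0% = growth of vehicle-only cultures of the same strain.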 The conditions noted are these: S. cerevisiae rad50 strain growth inhibition, stronger effect = higher value. The essentials: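 DNA repair mutant yeast, compound exposure, growth read-out; inhibition is taken relative to vehicle.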
Assay [2] can be described thus: NCI Yeast Anticancer Drug Screen. Data for the mec2-1 strain (AID 157). The note with it: S. cerevisiae mec2-1 strain, stronger effect = higher value. The essentials: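 Using mec2-1 yeast: add compound, measure growth, express inhibition versus vehicle-treated cultures.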
A short description of assay [3]: NCI Yeast Anticancer Drug Screen. Data for the sgs1 mgt1 strain (AID 161).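 Note: 0% = growth of cultures given vehicle only.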 The note with it: S. cerevisiae sgs1 mgt1 strain, stronger effect = higher value. In a few lines: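 Compounds are added to genetically altered yeast, and growth is compared with cultures given vehicle alone to give percent inhibition.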
Assay [4] can be described thus: NCI Yeast Anticancer Drug Screen. Data for the cln2 rad14 strain (AID 165).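 Note: 0% = growth equal to vehicle treated cultures.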 The note with it: S. cerevisiae cln2 rad14 strain, stronger effect = higher value. The essentials:
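Yeast strain cln2 rad14, bearing defects in cell cycle control and DNA repair, serves as the test system; values reflect growth inhibition compared with vehicle.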

Assay [5] in a line: NCI Yeast Anticancer Drug Screen. Data for the bub3 strain (AID 167). The note with it: S. cerevisiae bub3 mutant strain, stronger effect = higher value. In a few lines:
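In this screen, a yeast mutant lacking normal mitotic checkpoint function is challenged with compound. Relative growth versus vehicle gives the inhibition value.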

The nature of assay [6]: NCI Yeast Anticancer Drug Screen. Data for the mlh1 rad18 strain (AID 175). The note with it: S. cerevisiae mlh1 rad18 strain growth inhibition, stronger effect = higher value. The essentials: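 Steps: expose repair-defective yeast to compound; measure growth; express inhibition against vehicle-treated controls.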
Setting [7] is: at 5.0 µM (retest, dose inferred, filed as 0.5).
Where [8] appears, read: at 50.0 µM (retest, dose inferred, filed as 5.0).

Each structure is given as a SMILES string. “And” between values parts separate entries of the source, which are not always exact repeats. Equal entries are not always repeated. The panel holds about 79,000 compounds, 15% with a hit somewhere; the sample as a whole holds those more often. More than one record can exist for a structure, and the calls need not agree. The source made the active and inactive calls. Cut-off read from the data, not from the text of the source: active = growth inhibition above about 70%; inactive = the rest.

For the compound `COc1ccc(Br)cc1/C=C/[N+](=O)[O-]`, the growth inhibition in assay [1] (setting [7]) is 90% (active); in assay [1] (setting [8]), 99% (active); in assay [1] (at 50.0 µM) it was 99.3% (active); in assay [2] (setting [7]), 90% (active); in assay [2] (setting [8]) it was 99% (active); in assay [2] (at 50.0 µM), 99.2% (active). Moreover, the growth inhibition in assay [3] (setting [7]) is 91% (active); in assay [3] (setting [8]), 99% (active); in assay [3] (at 50.0 µM) it was 99.4% (active); in assay [4] (setting [7]), 83% (active); in assay [4] (setting [8]), 99% (active); in assay [4] (at 50.0 µM), 77.8% (active). Besides, the growth inhibition in assay [5] (setting [7]) was 92% (active); in assay [5] (setting [8]), 99% (active); in assay [5] (at 50.0 µM) it was 96.1% (active); in assay [6] (setting [7]), 92% (active); in assay [6] (setting [8]) it was 99% (active); in assay [6] (at 50.0 µM), 98.7% (active).

Turning to `CC(=O)C(CN(C(C)C)C(C)C)C(c1ccccc1)c1c(O)c2ccccc2oc1=O` (configuration not stated), the growth inhibition in assay [1] (setting [7]) was 17% (inactive); in assay [1] (setting [8]) it was 17% (inactive); in assay [1] (at 50.0 µM) it was 72% (active); in assay [2] (setting [7]), 11% (inactive); in assay [2] (setting [8]) it was 11% (inactive); in assay [2] (at 50.0 µM), 47.4% (inactive). The growth inhibition is 8% (inactive) in assay [3] (setting [7]); 8% (inactive) in assay [3] (setting [8]); 58.7% (inactive) in assay [3] (at 50.0 µM); -3% (inactive) in assay [4] (setting [7]); -3% (inactive) in assay [4] (setting [8]); 58% (inactive) in assay [4] (at 50.0 µM). Moreover, the growth inhibition was 13% (inactive) in assay [5] (setting [7]); 13% (inactive) in assay [5] (setting [8]); 70.3% (active) in assay [5] (at 50.0 µM); 12% (inactive) in assay [6] (setting [7]); 12% (inactive) in assay [6] (setting [8]); 70.1% (active) in assay [6] (at 50.0 µM).

Consider `CC(=O)OCC1OC([S-])C(OC(C)=O)C(OC(C)=O)C1OC(C)=O.CC[PH+](CC)CC.CC[PH+](CC)CC.[Au].[Au]` (configuration not stated), for which the growth inhibition in assay [1] (setting [7]) was 100% (active); in assay [1] (setting [8]), 99% (active); in assay [1] (at 50.0 µM), 89.8% (active); in assay [2] (setting [7]), 99% (active); in assay [2] (setting [8]), 99% (active); in assay [2] (at 50.0 µM) it was 92% (active). For the same compound, the growth inhibition in assay [3] (setting [7]) is 99% (active); in assay [3] (setting [8]) it was 99% (active); in assay [3] (at 50.0 µM) it was 92% (active); in assay [4] (setting [7]), 98% (active); in assay [4] (setting [8]), 99% (active); in assay [4] (at 50.0 µM) it was 91.3% (active). Also, the growth inhibition in assay [5] (setting [7]) is 99% (active); in assay [5] (setting [8]), 99% (active); in assay [5] (at 50.0 µM), 89.9% (active); in assay [6] (setting [7]) it was 96% (active); in assay [6] (setting [8]) it was 98% (active); in assay [6] (at 50.0 µM), 90% (active).

Regarding `FC1(F)C(Cl)=[C]([Hg][C]2=C(Cl)C(F)(F)C(F)(F)C(F)(F)C2(F)F)C(F)(F)C(F)(F)C1(F)F`, the growth inhibition in assay [1] (setting [7]) is 45% (inactive); in assay [1] (setting [8]), 98% (active); in assay [1] (at 50.0 µM), 98.6% (active); in assay [2] (setting [7]), 66% (inactive); in assay [2] (setting [8]), 99% (active); in assay [2] (at 50.0 µM), 51.1% (inactive). Also, the growth inhibition in assay [3] (setting [7]) is 58% (inactive); in assay [3] (setting [8]), 99% (active); in assay [3] (at 50.0 µM), 99.7% (active); in assay [4] (setting [7]), 57% (inactive); in assay [4] (setting [8]), 99% (active); in assay [4] (at 50.0 µM), 19.9% (inactive). Moreover, the growth inhibition was 69% (inactive) in assay [5] (setting [7]); 99% (active) in assay [5] (setting [8]); 75% (active) in assay [5] (at 50.0 µM); 57% (inactive) in assay [6] (setting [7]); 99% (active) in assay [6] (setting [8]); 50.6% (inactive) in assay [6] (at 50.0 µM).

For `[O]=[Sb][c]1ccc(Cl)cc1`, the growth inhibition in assay [1] (setting [7]) was 5% (inactive); in assay [1] (setting [8]) it was 42% (inactive); in assay [1] (at 50.0 µM), 96.7% (active); in assay [2] (setting [7]), 3% (inactive); in assay [2] (setting [8]), 36% (inactive); in assay [2] (at 50.0 µM), 85.5% (active). The growth inhibition in assay [3] (setting [7]) is 1% (inactive); in assay [3] (setting [8]), 56% (inactive); in assay [3] (at 50.0 µM), 99.1% (active); in assay [4] (setting [7]) it was 0% (inactive); in assay [4] (setting [8]), 19% (inactive); in assay [4] (at 50.0 µM) it was 54.3% (inactive). Further, the growth inhibition in assay [5] (setting [7]) is 4% (inactive); in assay [5] (setting [8]) it was 48% (inactive); in assay [5] (at 50.0 µM), 87.7% (active); in assay [6] (setting [7]) it was 3% (inactive); in assay [6] (setting [8]) it was 35% (inactive); in assay [6] (at 50.0 µM) it was 93.3% (active).

`Cc1cccc(C)c1NC(=O)/C(CC(=O)CC(c1ccccc1)c1c(O)c2ccccc2oc1=O)=N/O` (configuration not stated): the growth inhibition in assay [1] (setting [7]) was 26% (inactive); in assay [1] (setting [8]) it was 60% (inactive); in assay [1] (at 50.0 µM) it was 1.1% (inactive); in assay [2] (setting [7]) it was 20% (inactive); in assay [2] (setting [8]), 34% (inactive); in assay [2] (at 50.0 µM) it was -5.8% (inactive). The growth inhibition in assay [3] (setting [7]) was 13% (inactive); in assay [3] (setting [8]), 55% (inactive); in assay [3] (at 50.0 µM), -1.5% (inactive); in assay [4] (setting [7]) it was 28% (inactive); in assay [4] (setting [8]), 45% (inactive); in assay [4] (at 50.0 µM) it was -10.4% (inactive). The growth inhibition in assay [5] (setting [7]) is 35% (inactive); in assay [5] (setting [8]) it was 50% (inactive); in assay [5] (at 50.0 µM) it was 4.85% (inactive); in assay [6] (setting [7]), 25% (inactive); in assay [6] (setting [8]), 43% (inactive); in assay [6] (at 50.0 µM) it was 2.1% (inactive).

With `Oc1cc(Cl)c(Cl)cc1Cl`, the growth inhibition in assay [1] (setting [7]) is 30% (inactive); in assay [1] (setting [8]), 98% (active); in assay [1] (at 50.0 µM), 98.5% (active) and 53% (inactive); in assay [2] (setting [7]), 12% (inactive); in assay [2] (setting [8]), 99% (active); in assay [2] (at 50.0 µM), 98.8% (active) and 98.6% (active). Also, the growth inhibition in assay [3] (setting [7]) was 17% (inactive); in assay [3] (setting [8]), 99% (active); in assay [3] (at 50.0 µM) it was 99.1% (active) and -3.1% (inactive); in assay [4] (setting [7]), 0% (inactive); in assay [4] (setting [8]) it was 99% (active); in assay [4] (at 50.0 µM) it was 97.5% (active) and 96.4% (active). Further, the growth inhibition in assay [5] (setting [7]) is -2% (inactive); in assay [5] (setting [8]) it was 99% (active); in assay [5] (at 50.0 µM), 98.1% (active) and 97.2% (active); in assay [6] (setting [7]), 18% (inactive); in assay [6] (setting [8]), 100% (active); in assay [6] (at 50.0 µM), 98.8% (active) and 52.5% (inactive).

As to `NC(=O)/C=C/C(=O)O` (tested in a mixture with another compound), the growth inhibition in assay [1] (setting [7]) is 0% (inactive); in assay [1] (setting [8]) it was 1% (inactive); in assay [1] (at 50.0 µM), -5.5% (inactive); in assay [2] (setting [7]), 2% (inactive); in assay [2] (setting [8]), -1% (inactive); in assay [2] (at 50.0 µM), 66.5% (inactive). Moreover, the growth inhibition is 0% (inactive) in assay [3] (setting [7]); 3% (inactive) in assay [3] (setting [8]); 7.2% (inactive) in assay [3] (at 50.0 µM); 1% (inactive) in assay [4] (setting [7]); 1% (inactive) in assay [4] (setting [8]); 23.1% (inactive) in assay [4] (at 50.0 µM). Also, the growth inhibition is -7% (inactive) in assay [5] (setting [7]); -4% (inactive) in assay [5] (setting [8]); 95.7% (active) in assay [5] (at 50.0 µM); -1% (inactive) in assay [6] (setting [7]); 2% (inactive) in assay [6] (setting [8]); 17.5% (inactive) in assay [6] (at 50.0 µM).

As to `c1cc2c(c(NC3=NCCN3)c1)CCCC2`, the growth inhibition is 12% (inactive) in assay [1] (setting [7]); 18% (inactive) in assay [1] (setting [8]); -12.2% (inactive) in assay [1] (at 50.0 µM); 1% (inactive) in assay [2] (setting [7]); -17% (inactive) in assay [2] (setting [8]); -18.9% (inactive) in assay [2] (at 50.0 µM). Further, the growth inhibition was 1% (inactive) in assay [3] (setting [7]); 12% (inactive) in assay [3] (setting [8]); -7% (inactive) in assay [3] (at 50.0 µM); -21% (inactive) in assay [4] (setting [7]); -4% (inactive) in assay [4] (setting [8]); 33.1% (inactive) in assay [4] (at 50.0 µM). In addition, the growth inhibition in assay [5] (setting [7]) was -26% (inactive); in assay [5] (setting [8]) it was -7% (inactive); in assay [5] (at 50.0 µM) it was -9.9% (inactive); in assay [6] (setting [7]), 2% (inactive); in assay [6] (setting [8]), 13% (inactive); in assay [6] (at 50.0 µM) it was 7.65% (inactive).

These data come from PubChem BioAssay (NCI).
